The whole screen tested about 310,000 compounds, of which about 14,000 (4.5%) showed an effect of 50% or more. Effects have a minus sign here. Many of the other results were omitted from the sample, so strong results are more common in it than they were.
The molecules below were run against human ether-à-go-go-related gene (hERG) potassium channel (human, UniProt Q12809) (assay: primary screen, population patch clamp on CHO cells stably expressing hERG; higher = less effect of the substance).
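Note: peak tail current of the secondary pulse compared with the same well before compound.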

Chain of human ether-à-go-go-related gene (hERG) potassium channel (Q12809 whole entry, looked up): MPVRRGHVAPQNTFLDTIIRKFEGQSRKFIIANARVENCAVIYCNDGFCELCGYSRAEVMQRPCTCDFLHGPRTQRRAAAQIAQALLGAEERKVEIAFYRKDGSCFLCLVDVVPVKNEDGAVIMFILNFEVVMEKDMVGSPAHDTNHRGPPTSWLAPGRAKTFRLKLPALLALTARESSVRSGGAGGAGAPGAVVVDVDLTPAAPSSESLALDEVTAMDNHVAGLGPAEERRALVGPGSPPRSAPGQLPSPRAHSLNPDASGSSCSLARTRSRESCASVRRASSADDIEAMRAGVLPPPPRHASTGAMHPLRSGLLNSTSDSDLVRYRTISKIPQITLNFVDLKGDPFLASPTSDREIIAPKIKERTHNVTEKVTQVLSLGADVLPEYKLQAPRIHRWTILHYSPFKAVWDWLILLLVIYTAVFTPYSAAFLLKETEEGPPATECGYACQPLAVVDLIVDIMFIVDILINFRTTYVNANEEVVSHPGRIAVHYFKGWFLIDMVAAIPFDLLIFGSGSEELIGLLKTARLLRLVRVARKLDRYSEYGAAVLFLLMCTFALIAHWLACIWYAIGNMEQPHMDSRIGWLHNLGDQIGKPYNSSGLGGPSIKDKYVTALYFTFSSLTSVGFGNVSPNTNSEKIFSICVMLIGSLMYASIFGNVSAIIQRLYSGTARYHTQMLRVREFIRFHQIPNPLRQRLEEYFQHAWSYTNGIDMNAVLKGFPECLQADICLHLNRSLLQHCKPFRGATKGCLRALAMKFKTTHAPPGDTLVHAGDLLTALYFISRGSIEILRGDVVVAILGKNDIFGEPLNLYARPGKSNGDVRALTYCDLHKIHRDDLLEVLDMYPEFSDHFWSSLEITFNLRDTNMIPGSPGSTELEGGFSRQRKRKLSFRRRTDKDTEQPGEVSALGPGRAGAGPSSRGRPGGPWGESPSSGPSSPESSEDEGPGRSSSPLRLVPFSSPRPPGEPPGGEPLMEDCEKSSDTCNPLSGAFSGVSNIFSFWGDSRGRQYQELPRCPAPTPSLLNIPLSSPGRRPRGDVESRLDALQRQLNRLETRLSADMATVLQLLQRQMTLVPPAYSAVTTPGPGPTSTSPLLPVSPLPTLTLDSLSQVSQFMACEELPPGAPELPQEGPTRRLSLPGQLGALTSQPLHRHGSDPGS

| SMILES | hERG current change (%, negative = inhibition) at 10uM [%] |
| --- | --- |
| CCCCN1C(N)=NC[C@@H]1c1ccccc1 | -2.61 |
| COc1cccc(NC(=S)N(Cc2ccc(C)cc2)Cc2ccccn2)c1 | -30.2 |
| CCN(C(=O)COC(=O)c1cn(-c2ccccc2)nc1-c1ccccc1)C1CCS(=O)(=O)C1 (centres unmarked) | -75.9 |
| CCOC(=O)c1[nH]nc(-c2c(O)cc(C)cc2O)c1-c1csc(C)n1 | 11.3 |
| CC(C)(C)NC(=O)C(c1cccs1)N(Cc1ccco1)C(=O)c1csnn1 (centres unmarked) | -1.46 |
| Cc1c(C)n(CCCN(C)C)c2ncnc(Nc3ccccc3)c12 | -29.3 |
| CCOC(=O)c1c(NC(=O)c2cccs2)sc(CC)c1-c1cccs1 | -11 |
| Cc1ccc(NC(=O)CCN2C(=O)c3ccccc3C2=O)cc1C | 4.19 |
| O=C(NC(=S)NC1CCSC1=O)c1cccs1 (centres unmarked) | 15.9 |
| CN(CC(=O)Nc1ccc(Cl)c(C(F)(F)F)c1)C(=O)CNC(=O)C1CCCCC1 | -31.5 |
| O=C(c1ccc2c3c(cccc13)CC2)C1CCCN(Cc2cccnc2)C1 (centres unmarked) | -63.4 |
| CCC(=O)OCC(=O)Nc1cc(S(=O)(=O)N(C)C)ccc1Cl | 17.1 |
| O=C(NC1CCS(=O)(=O)C1)/C(=C\c1ccccc1)NC(=O)c1ccccc1 (centres unmarked) | -11 |
| CC(C)N(CCc1ccncc1)C(=S)Nc1cccc(Cl)c1 | -71.3 |
| N#C/C(=C\c1ccccc1)C(=O)Nc1ccccn1 | 12.7 |
| COc1cc(CN2CCC(n3nccc3NC(=O)c3ccccc3OC)CC2)ccc1F | -76.7 |
| O=C(/C(=C/c1ccc(Cl)cc1)c1nc2ccccc2[nH]1)c1cccs1 | 2.82 |
| Cc1c(OCC(=O)NCCCN2CCOCC2)ccc2c1oc(=O)c1ccccc12 | -46.6 |
| COc1ccc(CNc2nc3ccccc3n2C(C)C)cc1 | -18.7 |
| O=[N+]([O-])c1ccc(N2CCNCC2)c(Cl)c1 | -6.48 |

| SMILES | hERG current change (%, negative = inhibition) at 10uM [%] |
| --- | --- |
| Cn1c(=O)c2c(ncn2CC(COCc2ccccc2)OCc2ccccc2)n(C)c1=O (centres unmarked) | -12.1 |
| COc1ccc(C(=O)C2CCCN(Cc3cnc(C)s3)C2)c(OC)c1 (centres unmarked) | -42.3 |
| Cc1ccc(C(C)C)c(OCCN(C)C)c1.O=C(O)C(=O)O | -5.47 |
| Cc1ccc(N2C(=O)Nc3ccc(Br)cc3C2(O)C(=O)NCCN(C)C)cc1C (centres unmarked) | 21.4 |
| c1ccc(CCNCCOc2ccccc2)cc1 | -0.101 |
| Nc1c(C(=O)NCc2ccco2)nnn1-c1ccccc1 | 2.52 |
| Cc1cc(C)c2sc(N(CCN(C)C)C(=O)c3cc(Cl)sc3Cl)nc2c1.Cl | 9.32 |
| CCCCn1c(O)c(C=NCCN2CCCCC2)c(=O)[nH]c1=O | -2.31 |
| CCn1cc(CN2CCC(n3nccc3NC(=O)CCOc3ccccc3)CC2)cn1 | -12.9 |
| CCOC(=O)/C(C#N)=C1\CCCN1CC(N)=S | 2.57 |
| COc1ccc(NC(=O)c2ccc(S(=O)(=O)N3CCOCC3)o2)cc1 | 0.458 |
| Cc1ccc2nc(/C(C#N)=C\c3ccc(Oc4ccc([N+](=O)[O-])cn4)cc3)[nH]c2c1 | 1.61 |
| CCN1C(=O)c2cccc3c(NC(=O)c4ccc(OC)c(OC)c4)ccc1c23 | -68.3 |
| COc1ccccc1C(CCNCc1ccccc1)c1ccc(OC(C)C)cc1 (centres unmarked) | -59.3 |
| COC(=O)C1=C(C(=O)OC)C(c2ccc(OC)c(OC)c2)c2sc(=O)[nH]c2S1 (centres unmarked) | -54.8 |
| Cc1cccc(NC(=S)Nc2ccc3cn[nH]c3c2)c1 | 1.96 |
| O=[N+]([O-])c1ccc2c(c1)[nH]c(=S)n2-c1ccccc1 | 36.4 |
| COc1ccc(S(=O)(=O)NCc2ccco2)c2ccccc12 | -9.68 |
| CCOC(=O)C(NC(=O)Nc1ccc(C(N)=O)cc1)(c1ccccc1)C(F)(F)F (centres unmarked) | -14.6 |
| COc1cccc(CN2CCN(C3CCOCC3)CC2CCO)c1 (centres unmarked) | 0.171 |

| SMILES | hERG current change (%, negative = inhibition) at 10uM [%] |
| --- | --- |
| O=c1[nH]c(=O)n(-c2ccc(Cl)cc2)c(O)c1C=NCCN1CCCCC1 | 2.13 |
| CN(C)CCC(Oc1ccccc1OCc1ccccc1)c1ccccc1.O=C(O)C(=O)O (centres unmarked) | -68.6 |
| COc1ccc(NC(=O)CN2CCN(C(=O)N3CCOCC3)CC2)cc1 | -14.2 |
| Cc1occc1-c1nnc(SCC(=O)Nc2nccs2)n1Cc1ccco1 | -75.4 |
| Br.CC(C)CC(N)C(=O)OCc1ccc([N+](=O)[O-])cc1 (centres unmarked) | 7.33 |
| CCCN1CCC(NC(=S)Nc2ccc(S(N)(=O)=O)cc2)CC1 | 10.7 |
| Cl.N=c1sccn1CC(=O)Nc1cc(S(=O)(=O)N2CCCC2)ccc1Cl | -39.5 |
| CN(CC(=O)Nc1ccccc1C(F)(F)F)C(=O)c1ccc(-c2ccc(Cl)cc2)o1 | -13.7 |
| OC(CNC1CCCCC1)c1ccccc1 (centres unmarked) | 12.1 |
| O=C(CN1CCN(Cc2ccc(Cl)cc2)C1=O)NCCN1CCCC1 | 1.66 |
| Cc1ccc(NC(=O)CSc2nnc(C3CC3)n2CC2CCCO2)cc1C (centres unmarked) | -24 |
| O=C(c1cc2c(=O)oc3ccccc3c2s1)N1CCOCC1 | -0.51 |
| COC(C(=O)Nc1ccc(S(=O)(=O)Nc2c(C)cccc2C)cc1)c1ccccc1 (centres unmarked) | -74.6 |
| CCNc1nc(-c2ccc(OC(F)F)cc2)c(C)s1 | 15.1 |
| OCCC1CN(Cc2cc3c(cc2Cl)OCO3)CCN1C1CCCC1 (centres unmarked) | -50.8 |
| CCCCc1cc(=O)oc2cc(C)cc(OC(C)C(=O)NCc3cccnc3)c12 (centres unmarked) | -19.7 |
| Cc1ncoc1C(=O)N1CCCC(C(=O)c2ccc3c4c(cccc24)CC3)C1 (centres unmarked) | -15.5 |
| Cc1ccc(S(=O)(=O)Nc2c(C)nc3nc(C)[nH]n3c2=O)c(C)c1 | 10.3 |
| CCOc1ccc(CNC(=O)CCSCc2ccccc2F)cc1OC | 5.18 |
